Measured values as given in PubChem BioAssay.
Active and inactive are the calls of the source. Unless noted, no rule for the calls is given here.

Assays:
[1] = test system: Wnt5a (protein binding on small-molecule microarray); assay: Wnt5a binders on small-molecule microarray, primary screen, biophysical, 635/667 nm fluorescence (AID 1142); settings: 635 nm fluorescence, higher = more signal;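 also: fluorescence read at 667 nm with signal to noise per printed feature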
[2] = cell viability in Huh7 cells, primary screen, cytotoxicity control for HCV replication inhibitor project, CellTiter-Glo luminescence, basal, 48 h (AID 1143); settings: Huh7 HCV replicon, higher = more signal, called active from +8 up or from −8 down;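 also: Huh7 hepatoma cells carrying a hepatitis C replication reporter with no stimulus; test concentration not given here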
[3] = P. aeruginosa biofilm formation inhibitors, primary screen, PAO1 strain, BacTiter-Glo luminescence, LB-PBS (AID 1144); settings: 12 h, higher = more signal
[4] = CREB reporter modulators without forskolin, primary screen, cell-based, PC12, CRE-LacZ reporter, unstimulated (AID 1145); settings: no forskolin, luminescence, 4.5 h, higher = more signal, called active from +8 up or from −8 down
[5] = CREB reporter modulators under forskolin, primary screen, cell-based, PC12, CRE-LacZ reporter, forskolin-stimulated (AID 1146); settings: luminescence, 4.5 h, higher = more signal, called active from +8 up or from −8 down;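 also: PC12 cells with 6xCRE LacZ reporter stimulated by forskolin 10 µM; beta-galactosidase reporter signal reflecting CREB driven transcription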
[6] = biological target: Streptavidin (Streptomyces avidinii) (UniProt P22629); assay: streptavidin binders on small-molecule microarray, primary screen, artefact control for SMM compound annotation, biophysical, 635/667 nm fluorescence (AID 1147); settings: streptavidin binding, higher = more signal;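 also: signal reflects streptavidin binding to arrayed compounds as a control protein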
Sequence of Streptavidin (Streptomyces avidinii) (P22629 whole entry, looked up): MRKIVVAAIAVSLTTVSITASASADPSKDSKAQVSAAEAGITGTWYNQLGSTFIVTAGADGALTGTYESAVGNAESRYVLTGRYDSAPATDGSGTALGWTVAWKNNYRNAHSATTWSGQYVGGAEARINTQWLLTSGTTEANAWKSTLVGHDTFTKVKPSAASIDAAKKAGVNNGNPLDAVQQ

[7] = small-molecule binders of probe aInhba, primary screen, biochemical, small-molecule microarray, 635/667 nm fluorescence (AID 1148); settings: higher = more signal;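 also: score merges 667nm spot fluorescence with signal-to-noise for antibody binding to printed compounds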
Torsin-1A (Homo sapiens) [8] = biological target: Torsin-1A (Homo sapiens) (UniProt O14656); assay: torsin A binders from cell lysate, primary screen, small-molecule microarray, wild-type, 635/667 nm (AID 1149); settings: COS7 hTOR1A-WT lysate, 635 nm fluorescence, higher = more signal
Sequence of Torsin-1A (Homo sapiens) (O14656 whole entry, looked up): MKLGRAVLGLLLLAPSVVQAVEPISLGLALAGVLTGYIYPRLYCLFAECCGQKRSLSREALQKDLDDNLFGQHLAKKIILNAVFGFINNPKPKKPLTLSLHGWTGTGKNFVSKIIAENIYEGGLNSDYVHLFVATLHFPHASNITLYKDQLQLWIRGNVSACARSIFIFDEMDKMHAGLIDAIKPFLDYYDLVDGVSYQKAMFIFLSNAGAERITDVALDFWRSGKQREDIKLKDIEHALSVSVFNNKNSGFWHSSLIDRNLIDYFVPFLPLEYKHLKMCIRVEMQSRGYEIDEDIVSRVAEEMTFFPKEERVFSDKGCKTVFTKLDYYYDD

Torsin-1A (Homo sapiens) [9] = biological target: Torsin-1A (Homo sapiens) (UniProt O14656); assay: small-molecule binders of mutant TOR1A in lysate, primary screen, cell lysate, small-molecule microarray, COS7 lysate, 635/667 nm fluorescence (AID 1150); settings: COS7 hTOR1A mutant lysate, 635 nm fluorescence, higher = more signal;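 also: score pools 667 nm emission and signal to noise measuring lysate protein binding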
[10] = test system: Sonic hedgehog protein (Shh); assay: small-molecule binders of Shh protein, primary screen, biochemical, small-molecule microarray, 635/667 nm fluorescence (AID 1151); settings: small-molecule microarray binding, 635 nm fluorescence; higher = more signal;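 also: Shh protein binding to compounds spotted on small-molecule microarray slides; score combines spot fluorescence intensity with signal-to-noise across triplicate slides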
[11] = E. coli DRC41 culture turbidity changes, primary screen, E. coli filamentation inducer project, strain DRC41, OD650, 48 h (AID 1152);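 also: E. coli MC1000 strain DRC41 lacking acrAB efflux pump and sulA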; settings: E. coli DRC41 (acrAB sulA), higher = more signal, called active from +8 up or from −8 down
[12] = small-molecule binders of probe aLefty1, primary screen, biochemical, small-molecule microarray, 635/667 nm fluorescence (AID 1153); settings: higher = more signal;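 also: score merges spot fluorescence with signal-to-noise ratio from the scanned slide images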
[13] = PSAC antagonists in infected red cells, primary screen, cell-based, P. falciparum Indochina, OD700, 1 h (AID 1154); settings: P. falciparum Indochina infected RBC osmotic lysis, higher = more signal, called active from +8 up or from −8 down
[14] = PSAC antagonists in infected red cells, primary screen, cell-based, P. falciparum Indochina, OD700, 2 h (AID 1155);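 also: lysis reports solute entry through the parasite surface anion channel PSAC; channel blockers reduce lysis of infected cells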; settings: P. falciparum Indochina infected erythrocytes, osmotic lysis OD700; higher = more signal, called active from +8 up or from −8 down
[15] = osmotic lysis modulators in infected erythrocytes, primary screen, PSAC antagonist project, cell-based, P. falciparum Indochina, OD700, 3 h (AID 1156); settings: higher = more signal, called active from +8 up or from −8 down
[16] = PSAC antagonists in infected red cells, primary screen, cell-based, P. falciparum Indochina, OD700, 18 h (AID 1157); settings: P. falciparum Indochina infected erythrocytes, osmotic lysis OD700, 18 h; higher = more signal, called active from +8 up or from −8 down
[17] = modulators of S6 phosphorylation in cells, primary screen, cell-based, A549, cytoblot, luminescence, serum-stimulated (AID 1158); settings: A549 phospho-S6 cytoblot, 5 h, higher = more signal;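 also: serum-stimulated A549 lung adenocarcinoma cells; signal is phosphorylated S6 detected by cytoblot immunostaining with HRP secondary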
[18] = biological target: NADPH oxidase 2 (Homo sapiens) (UniProt P04839); assay: NOX2-dependent H2O2 signal modulators, primary screen, NOX inhibitor project, cell-based, HEK293-NOX2, PMA-stimulated, Amplex Red fluorescence (AID 1159); settings: 45 min, higher = more signal, called active from +8 up or from −8 down; also: test concentration not given here
Sequence of NADPH oxidase 2 (Homo sapiens) (P04839 whole entry, looked up): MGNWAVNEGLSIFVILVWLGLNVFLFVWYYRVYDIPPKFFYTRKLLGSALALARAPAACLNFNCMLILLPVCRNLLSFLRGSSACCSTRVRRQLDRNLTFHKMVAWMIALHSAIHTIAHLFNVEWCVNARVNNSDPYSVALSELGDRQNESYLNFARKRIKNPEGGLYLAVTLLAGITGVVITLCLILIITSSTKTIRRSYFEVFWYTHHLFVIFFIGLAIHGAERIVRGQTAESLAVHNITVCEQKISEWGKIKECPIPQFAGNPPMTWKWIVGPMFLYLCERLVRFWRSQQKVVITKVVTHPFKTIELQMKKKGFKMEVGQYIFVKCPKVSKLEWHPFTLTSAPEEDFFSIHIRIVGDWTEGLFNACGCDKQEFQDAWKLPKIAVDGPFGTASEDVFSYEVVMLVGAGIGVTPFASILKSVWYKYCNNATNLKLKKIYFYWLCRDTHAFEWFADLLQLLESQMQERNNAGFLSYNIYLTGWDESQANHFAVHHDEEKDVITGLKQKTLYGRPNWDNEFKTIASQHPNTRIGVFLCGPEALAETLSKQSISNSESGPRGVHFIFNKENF

[19] = biological target: NADPH oxidase 4 (Homo sapiens) (UniProt Q9NPH5); assay: NOX4-dependent H2O2 signal modulators, primary screen, NOX inhibitor project, cell-based, HEK293-NOX4, tetracycline-induced, Amplex Red fluorescence (AID 1160); settings: 45 min, higher = more signal, called active from +8 up or from −8 down
Sequence of NADPH oxidase 4 (Homo sapiens) (Q9NPH5 whole entry, looked up): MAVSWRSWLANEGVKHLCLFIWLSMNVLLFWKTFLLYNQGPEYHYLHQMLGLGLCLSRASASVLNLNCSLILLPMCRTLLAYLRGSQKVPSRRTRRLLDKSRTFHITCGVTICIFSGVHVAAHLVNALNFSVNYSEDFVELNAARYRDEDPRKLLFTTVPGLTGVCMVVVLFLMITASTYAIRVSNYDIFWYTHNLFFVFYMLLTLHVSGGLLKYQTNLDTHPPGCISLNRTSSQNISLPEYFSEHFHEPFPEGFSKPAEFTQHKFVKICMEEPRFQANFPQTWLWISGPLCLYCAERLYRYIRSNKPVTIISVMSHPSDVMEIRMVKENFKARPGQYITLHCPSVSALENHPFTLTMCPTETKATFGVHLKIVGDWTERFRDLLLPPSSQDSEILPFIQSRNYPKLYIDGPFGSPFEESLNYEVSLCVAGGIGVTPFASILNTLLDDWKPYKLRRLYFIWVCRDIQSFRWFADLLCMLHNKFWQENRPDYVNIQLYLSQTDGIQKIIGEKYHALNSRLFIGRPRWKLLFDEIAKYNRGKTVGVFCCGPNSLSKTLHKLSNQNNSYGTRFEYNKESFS

[20] = biological target: NADPH oxidase 5 (Homo sapiens) (UniProt Q96PH1); assay: NOX5-dependent H2O2 signal modulators, primary screen, NOX inhibitor project, cell-based, HEK293-NOX5, Amplex Red fluorescence (AID 1161); settings: HEK293-NOX5, ionomycin, 45 min, higher = more signal
Sequence of NADPH oxidase 5 (Homo sapiens) (Q96PH1 whole entry, looked up): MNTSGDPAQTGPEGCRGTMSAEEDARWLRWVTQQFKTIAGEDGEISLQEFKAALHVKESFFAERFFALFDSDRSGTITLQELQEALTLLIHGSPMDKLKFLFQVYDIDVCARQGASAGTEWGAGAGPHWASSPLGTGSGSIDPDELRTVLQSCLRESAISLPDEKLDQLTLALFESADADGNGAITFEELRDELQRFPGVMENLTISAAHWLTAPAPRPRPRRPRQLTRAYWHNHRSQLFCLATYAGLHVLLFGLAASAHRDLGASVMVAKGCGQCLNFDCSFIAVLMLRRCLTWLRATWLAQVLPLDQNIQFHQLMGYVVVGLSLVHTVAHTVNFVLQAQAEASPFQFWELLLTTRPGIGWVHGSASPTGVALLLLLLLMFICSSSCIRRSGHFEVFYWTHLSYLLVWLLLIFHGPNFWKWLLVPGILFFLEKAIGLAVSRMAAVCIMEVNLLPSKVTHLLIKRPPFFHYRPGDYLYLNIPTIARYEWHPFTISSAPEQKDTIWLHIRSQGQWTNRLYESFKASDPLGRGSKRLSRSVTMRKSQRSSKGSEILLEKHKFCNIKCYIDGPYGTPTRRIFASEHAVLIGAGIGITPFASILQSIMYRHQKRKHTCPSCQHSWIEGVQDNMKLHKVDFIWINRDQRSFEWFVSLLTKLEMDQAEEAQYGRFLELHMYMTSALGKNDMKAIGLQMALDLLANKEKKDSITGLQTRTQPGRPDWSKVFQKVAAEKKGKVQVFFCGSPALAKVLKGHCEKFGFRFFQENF

Row | Compound | composite z-score [1] | z-score [2] | z-score [3] | z-score [4] | z-score [5] | composite z-score [6] | composite z-score [7] | composite z-score (Torsin-1A (Homo sapiens) [8]) | composite z-score (Torsin-1A (Homo sapiens) [9]) | composite z-score [10] | z-score [11] | composite z-score [12] | z-score [13] | z-score [14] | z-score [15] | z-score [16] | z-score [17] | z-score [18] | z-score [19] | z-score [20]
1 | CCCCNC(=O)c1ccc(C#CC(C)(C)C)c(OC(C)=O)c1 | 0.0744 | -1.7 (inactive) | -0.245 (inactive) | 1.78 (inactive) | -0.512 (inactive) | 1.01 | -0.21 | 0.121 | 0.686 | 0.804 | 0.567 (inactive) | -0.148 | 4.63 (inactive) | 0.802 (inactive) | 2.09 (inactive) | 0.181 (inactive) | 0.355 | -0.137 (inactive) | 0.344 (inactive) | 0.416
2 | COCCOC(=O)N1C(=O)[C@@]2(c3cc(C#CC4=CCCCC4)ccc31)[C@H](c1ccccc1OCCO)N1[C@H](c3ccccc3)[C@H](c3ccccc3)OC(=O)[C@H]1[C@@H]2C(=O)N1CCN(c2ncccn2)CC1 | 0.471 | -4.96 (inactive) | -1.23 (inactive) | -1.28 (inactive) | -0.752 (inactive) | 0.407 | 0.181 | 0.0128 | 0.202 | 0.942 | 0.978 (inactive) | 1.04 | 1.04 (inactive) | -0.579 (inactive) | 0.281 (inactive) | -0.492 (inactive) | 0.65 | 0.976 (inactive) | 0.868 (inactive) | 1.32
3 | O[C@@H](Cc1ccccc1)[C@@H](/C=C/C1CC1)N(CC#Cc1ccccc1)Cc1ccccc1Br | -1.03 | -1.72 (inactive) | 0.357 (inactive) | 2.41 (inactive) | 0.21 (inactive) | -0.5 | -0.183 | -0.802 | -0.744 | -1.5 | 0.241 (inactive) | 0.187 | 2.05 (inactive) | 1.37 (inactive) | 0.108 (inactive) | 0.475 (inactive) | 0.131 | -0.612 (inactive) | 0.221 (inactive) | -0.586
4 | CC(=O)NCCCC[C@@H]1NC(=O)[C@@H]2C[C@H](C(=O)NCCCCCN)[C@H](c3cccc(OCCO)c3)N2C1=O | 0.698 | -0.804 (inactive) | -1.02 (inactive) | -1.34 (inactive) | -0.892 (inactive) | 1.37 | -0.19 | 0.738 | -0.0879 | 1.66 | 2.26 (inactive) | -0.22 | 2.03 (inactive) | -0.543 (inactive) | 1.98 (inactive) | -1.27 (inactive) | 4.55 | 1.14 (inactive) | 1.06 (inactive) | 1.74
5 | O=C(NCCN1CCOCC1)[C@@H]1c2ccccc2C(=O)N(C2Cc3ccccc3C2)[C@H]1c1ccc(CO)cc1 | -0.136 | -1.59 (inactive) | -0.264 (inactive) | 0.118 (inactive) | -1.42 (inactive) | -0.456 | -0.0509 | 1.3 | 0.966 | 0.105 | 2.03 (inactive) | -0.0292 | 3.11 (inactive) | -0.0966 (inactive) | -0.056 (inactive) | 0.0832 (inactive) | 1.31 | 0.182 (inactive) | 0.855 (inactive) | -0.0278
6 | CC1CC/C=C\[C@H]2OC34C=CCN(C(C)C)C(=O)[C@H]3N(CCO)C(=O)[C@@H]4C2C(=O)O1 (stereo not given in full) | -0.417 | -0.177 (inactive) | 0.591 (inactive) | -0.619 (inactive) | -0.599 (inactive) | -1.14 | -0.203 | -0.737 | -1.17 | -0.778 | 0.904 (inactive) | -0.101 | 0.158 (inactive) | 0.22 (inactive) | -0.285 (inactive) | 0.112 (inactive) | 1.86 | 2.21 (inactive) | -0.785 (inactive) | 2.03
7 | CCOC(=O)C[C@H]1[C@H](OC(=O)c2cc3ccccc3oc2=O)[C@@H](NC(=O)CC(C)C)c2cc(OCCCO)ccc2N1C(=O)c1ccc2ccccc2n1 | -0.0457 | 0.152 (inactive) | 0.152 (inactive) | 4.46 (inactive) | 0.446 (inactive) | 0.138 | -0.128 | -0.0914 | 0.234 | 1.41 | -0.618 (inactive) | -0.0061 | 9.02 (active) | 1.25 (inactive) | 0.609 (inactive) | 0.647 (inactive) | -0.679 | 1.01 (inactive) | 1.23 (inactive) | 0.7
8 | [N-]=[N+]=NCc1ccccc1[C@H]1OC(c2ccc(OCCCO)cc2)=N[C@@]1(Cc1ccccc1N=[N+]=[N-])C(=O)NCC(O)CO (stereo not given in full) | 0.462 | -3.57 (inactive) | 0.401 (inactive) | 0.745 (inactive) | -1.22 (inactive) | 0.9 | 0.346 | 0.256 | 0.301 | -0.562 | -0.502 (inactive) | 0.54 | 27.6 (active) | 21 (active) | 1.37 (inactive) | 2.09 (inactive) | -0.48 | -3.08 (inactive) | -0.592 (inactive) | -1.71
